A selection: hits, their analogues and other compounds. The true share with any hit is near 19%.
IL1B secr inh: inflammasome signaling inhibition, IL-1 beta readout | THP-1 LPS/ATP IL-1B secretion, AlphaLISA, 16 h; stronger effect = lower value | activity change, % at 57.5 µM | 360,000 tested, 4.7% active | AID 743279; in the data active = activity change below about -50%; inconclusive = mostly about -30% to -49%; note: % is set by controls: 0 for no effect and ±100 for the full control effect
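THP-1 cells pretreated 1 hr with compounds (up to 57.5 uM final), then stimulated with LPS (250 ng/mL final) plus ATP (1.25 mM final); secreted IL-1B measured by AlphaLISA after 16 hr, decreased signal indicating inhibition.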
DT40 TDP1 CPT: DT40-hTDP1 cell growth loss with CPT. chicken DT40 Tdp1-/-;hTDP1 cells + 20 nM CPT, ATP luminescence, 48 h. Potency, µM (doses to about 46.2 µM), for inactives: top-dose activity change, negative = growth inhibition, most hits filed as inhibitors. 420,000 tested, 12% active; note: potency is the fitted concentration of half-maximal effect; % is set by controls: 0 for no effect and ±100 for the full control effect; nearly all actives have a fitted effect of over 55% in size
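Cell growth measured by CellTiter-Glo luminescence after a minimum 48 h, 37 C compound exposure with 20 nM CPT in Tdp1-knockout DT40 cells stably expressing hTDP1, seeded 400/well; qHTS titration format.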
TDP1 cell noCPT: qHTS for Inhibitors of human tyrosyl-DNA phosphodiesterase 1 (TDP1): qHTS in cells in absence of CPT; DT40 Tdp1-/- hTDP1 cells, no CPT, ATP luminescence, 48 h; Potency, µM (titrated, usually from 46.2 µM), for the others: top-dose activity change, negative = growth inhibition, hits mostly inhibitors; 420,000 tested, 15% active; AID 686978, 2013; note: potency is the fitted concentration of half-maximal effect; % is set by controls: 0 for no effect and ±100 for the full control effect; nearly all actives have a fitted effect of over 55% in size
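Readout: luminescence from CellTiter-Glo after 30 min in the dark at RT. Cells: DT40 Tdp1-/- with stable hTDP1, 400/well. Exposure: compounds alone, ≥48 hr, 37 °C.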
ASM inhibitor: human S-ASM enzyme inhibition | placental ASM, HMU-PC fluorogenic substrate, 60 min | Potency, µM (doses to about 57.5 µM), without a hit: at the top dose activity change, negative = inhibition, usual class: inhibitors | 340,000 tested, 0.006% active; note: potency is the fitted concentration of half-maximal effect
Target sequence (P17405 47-631 limits assumed): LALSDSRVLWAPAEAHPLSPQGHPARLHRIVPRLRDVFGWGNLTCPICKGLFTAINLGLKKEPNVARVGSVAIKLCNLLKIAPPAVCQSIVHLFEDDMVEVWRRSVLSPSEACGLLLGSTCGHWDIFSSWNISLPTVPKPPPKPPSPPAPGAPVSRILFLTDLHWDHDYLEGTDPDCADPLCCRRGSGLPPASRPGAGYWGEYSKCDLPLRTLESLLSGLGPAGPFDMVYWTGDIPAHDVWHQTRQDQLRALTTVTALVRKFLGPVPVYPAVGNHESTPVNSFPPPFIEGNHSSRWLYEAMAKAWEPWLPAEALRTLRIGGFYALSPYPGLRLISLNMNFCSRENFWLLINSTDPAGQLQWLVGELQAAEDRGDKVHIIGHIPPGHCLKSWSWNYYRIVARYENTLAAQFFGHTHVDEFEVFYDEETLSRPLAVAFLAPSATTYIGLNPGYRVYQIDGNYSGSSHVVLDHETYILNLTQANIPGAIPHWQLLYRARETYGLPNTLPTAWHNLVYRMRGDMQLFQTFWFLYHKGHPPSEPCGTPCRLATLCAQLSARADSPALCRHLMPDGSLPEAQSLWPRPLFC
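Steps: dispense placental human ASM, pin compound, wait 10 min at room temperature, add HMU-PC0 substrate at 9 uM final, incubate 60 min at 37 °C, add stop solution raising pH to 10, read fluorescence.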
TGFb inhibitor: blocks TGF-b signaling. HepG2 CAGA-GFP TGF-b/SMAD3 reporter, GFP fluorescence, 18 h; TGF-beta stimulated, 500 pg/mL final. Potency, µM (highest dose often 46.1 µM), inactives show at the top dose activity, negative = inhibition, actives largely listed as inhibitors. 410,000 tested, 1.2% active; note: potency is the fitted concentration of half-maximal effect; % is set by controls: 0 for no effect and ±100 for the full control effect; nearly all actives have a fitted effect of over 65% in size
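HEPG2 CAGA-GFP, 1000 cells/well; 2 h settle, 37 C; cpd via pin tool; TGF-b 500 pg/mL final; 18 h, 37 C; GFP imaging ex488/em500-530; %Activity normalised to -TGF-b and +DMSO controls; CRC fit, curve class.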
HepG2 viability: counter-screen for TGF-b inhibitors: cytotoxicity in HepG2 cells; 410,000 tested, 0.76% active; AID 588856; HepG2 CAGA-GFP viability, ATP luminescence, 18 h; Potency, µM (doses to about 46.1 µM), inactives show at the top dose activity change, negative = cytotoxicity, usual class: cytotoxic; note: potency is the fitted concentration of half-maximal effect
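HepG2 CAGA-GFP cells (1000/well, DMEM with 1% FBS) received compound, then TGF-beta at 500 pg/mL final, and were incubated 18 hours at 37 degrees C. Viability was read by CellTiter-Glo luminescence. Media-only wells were set as complete cell-killing and DMSO as no toxicity.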
* = called active by the depositor; ? = inconclusive; . = no result given. Unless noted, calls come from the whole dose curve; as a rule, active = well fitted curve in the direction sought with a large enough effect; inconclusive = small, poorly fitted or top-dose-only effect, or another doubt; inactive = no such curve, though single readings can be large; an effect the other way counts as inactive or inconclusive.

SMILES	IL1B secr inh	DT40 TDP1 CPT	TDP1 cell noCPT	ASM inhibitor	TGFb inhibitor	HepG2 viability
Cc1ccc(CCN2CC(C(=O)NCCCN3CCC(C)CC3)CC2=O)cc1 (stereo not given)	-21	?	?	1%	6%	-22%
CC1=NN(C(=O)c2ccc(Br)cc2)C(O)(C(F)(F)OC(F)(F)F)C1 (stereo not given)	-55*	?	?	-2%	16µM*	-60%
COc1ccc(NC(=O)CN(C)C(=O)CSCc2c(C)noc2C)cc1	5	5%	-15%	4%	6%	-1%
COc1ccc(NS(=O)(=O)c2ccc3nc(COc4ccc5ccccc5c4)[nH]c3c2)cc1	-67*	18µM*	?	?	?	-23%
C=CCn1cc(C(=O)NCCN(CC)CC)c(=O)c2cc(S(=O)(=O)N3CCCCCC3)ccc21	-25	?	7%	-1%	10%	-1%
COc1ccccc1Nc1nnc(SCC(=O)Nc2nc(-c3ccc(F)cc3)cs2)s1	93	15µM*	13µM*	1%	?	-49%
CCCn1c(CCC(=O)Nc2ccc(OCC)cc2)nc2cccnc21	.	?	?	.	?	-32%
CCOc1ccc(-n2c(SCC(=O)Nc3cc(C)ccc3C)nc3c([nH]c4ccccc43)c2=O)cc1	.	13µM*	16µM*	.	4%	-1%
O=C(CCn1nc(-c2ccccc2)c2ccccc2c1=O)NN1CCOCC1	21	-4%	-5%	7%	1%	6%
N#Cc1cc2cc3c(cc2nc1SCC(=O)N1CCOCC1)OCCO3	-7	11%	-23%	69%	?	2%
N=C(N)SCc1cccc2c(=O)cc(-c3ccccc3)oc12	.	4.5µM*	7.1µM*	.	?	-31%
CCn1c(=O)cc(SCC(=O)NCc2cccc(Cl)c2)c2ccccc21	.	?	9.2µM*	.	?	-32%
CCN(C(=O)c1cccs1)C1CCS(=O)(=O)C1 (stereo not given)	13	-3%	?	4%	0%	-4%
COc1ccc(-c2cc(-c3n[nH]c(=S)n3-c3cccc4ccccc34)[nH]n2)cc1	-11	10%	-1%	-16%	-12%	9%
O=C(Nc1ccc2c(c1)oc1ccccc12)C1CC1	43	15µM*	9.2µM*	-2%	-5%	2%
COc1ccc2c(c1)OCC(O)(c1ccccc1)C2=O (stereo not given)	-2	-10%	-12%	2%	1%	7%
O=C1C=C(NCCc2cc(Br)c(O)c(Br)c2)C(=O)c2ncccc21	-105*	1.2µM*	2.1µM*	0%	?	7.1µM*
COC(=O)c1ccc(-c2cc(CC3(C(=O)OC)CCN(C(=O)OC(C)(C)C)CC3)on2)cc1	-12	23µM*	?	-5%	-2%	-9%
Cc1ccc(C)n1-c1ccc(C(=O)NC2CCN(Cc3ccccc3)CC2)cc1	-59*	?	21µM*	-1%	10%	-5%
Nc1c(C(=O)Nc2cccc(C(F)(F)F)c2)c2ccccn2c1C(=O)c1ccccc1	.	?	?	.	13%	0%
Cc1sc2nc(CSCC(=O)Nc3c(F)cccc3F)[nH]c(=O)c2c1C	17	12µM*	10µM*	3%	-12%	-24%
C=CCn1c(=O)c2ccc(C(=O)NCc3ccccc3)cc2n(Cc2cccc(Cl)c2)c1=O	-13	?	13µM*	-17%	-4%	-21%
COc1ccc(N2CCN(CCCNC(=O)c3ccc4nc(Cc5ccccc5)oc4c3)CC2)cc1	.	6.5µM*	6.5µM*	.	-16%	-60%
CCCCC(CC)C(=O)Nc1cc(C(=O)NCCC)ccc1N1CCC2(CC1)CC(c1ccccc1)=NO2 (stereo not given)	-17	6.5µM*	?	-10%	2%	1%
COc1ccc(C(=O)Nc2cccnc2Sc2ccc(Cl)cc2)cc1	17	-20%	?	-1%	-7%	12%
SMILES	IL1B secr inh	DT40 TDP1 CPT	TDP1 cell noCPT	ASM inhibitor	TGFb inhibitor	HepG2 viability
Fc1ccc(Nc2nc(Nc3ccc(F)cc3)nc(N3CCOCC3)n2)cc1	.	?	?	.	50%	-30%
COCCN(C(=O)CSc1nnc(-c2cccc(Cl)c2)n1N)c1c(N)n(CC(C)C)c(=O)[nH]c1=O	-5	-9%	5%	.	3%	-16%
CN(C(=O)COC(=O)c1c2c(nc3ccccc13)CCCC2)c1c(N)n(Cc2ccccc2)c(=O)[nH]c1=O	-54*	-5%	-16%	-1%	-13%	-3%
COc1ccc(NS(=O)(=O)c2cc(OC)ccc2NC(=O)c2cc(C)oc2C)cc1	41	5.2µM*	2.6µM*	-22%	-1%	-16%
CC1=NN(C(=O)c2c(Br)c(C)nn2C)C(O)(C(F)(F)F)C1 (stereo not given)	90	1.2µM*	1µM*	-2%	2%	-6%
CC(C)(C)c1ccc(CC(=O)N2CCC2(C)C(=O)NCc2ccc3c(c2)OCO3)cc1 (stereo not given)	-12	?	?	.	17%	-21%
Cc1sc(NC(=O)CN(Cc2ccc(F)cc2)C(=O)C(C)C)c(C(N)=O)c1C	?	3.7µM*	2.3µM*	-1%	?	-41%
CCc1ccc(NC(=O)C(=O)NCC(c2cccnc2)N2CCN(Cc3ccccc3)CC2)cc1 (stereo not given)	.	12µM*	8.2µM*	.	3%	10%
CC1=NN(C(N)=S)C(=O)C1N=Nc1ccccc1C (stereo not given)	-7	1.6µM*	1.6µM*	-6%	-4%	-11%
